TEAD-YAP inh – TEAD-YAP interaction inhibition, primary screen, TEAD-YAP interaction inhibitor project, luminescence, HEK-TIYL cells; AID 1259422, 2018; inhibition, % at 9.12 µM; TEAD-Gal4/YAP UAS-luciferase luminescence; actives 1.4% (n = 640,000); in the data active means inhibition above about 32%;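 further: 0% = median of test compound wells and 100% = reference inhibitor wells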
GPR151 activ – activators of human GPR151, primary screen, cell-based, PathHunter beta-arrestin, luminescence; AID 1508602, 2020; G-protein coupled receptor 151 (Homo sapiens), Q8TDV0; actives 1% (n = 650,000); activation, % at 11.2 µM; PathHunter beta-arrestin GPR151 cells; in the data active means activation above about 4.9%;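 further: 0% = median of compound wells and 100% = cells with positive control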
FBW7 act – FBW7 E3 ligase activators, primary screen, biochemical, AlphaScreen, human | AlphaScreen FBW7–phospho-cyclin E peptide binding, activator screen | actives 0.13% (n = 650,000) | normalized activity (activation), % at 26.1 µM; in the data active means normalized activity above about 1.9%;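 further: purified mutant Fbw7 with reduced substrate affinity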
MITF inh – MITF inhibitors, primary screen, biochemical, AlphaScreen, human | AlphaScreen MITF homodimerization, bead proximity signal | inhibition, % at 2.6 µM | actives 0.91% (n = 650,000); in the data active means inhibition above about 50%;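 further: 0% = vehicle wells with protein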
Target sequence (O75030 whole entry, looked up): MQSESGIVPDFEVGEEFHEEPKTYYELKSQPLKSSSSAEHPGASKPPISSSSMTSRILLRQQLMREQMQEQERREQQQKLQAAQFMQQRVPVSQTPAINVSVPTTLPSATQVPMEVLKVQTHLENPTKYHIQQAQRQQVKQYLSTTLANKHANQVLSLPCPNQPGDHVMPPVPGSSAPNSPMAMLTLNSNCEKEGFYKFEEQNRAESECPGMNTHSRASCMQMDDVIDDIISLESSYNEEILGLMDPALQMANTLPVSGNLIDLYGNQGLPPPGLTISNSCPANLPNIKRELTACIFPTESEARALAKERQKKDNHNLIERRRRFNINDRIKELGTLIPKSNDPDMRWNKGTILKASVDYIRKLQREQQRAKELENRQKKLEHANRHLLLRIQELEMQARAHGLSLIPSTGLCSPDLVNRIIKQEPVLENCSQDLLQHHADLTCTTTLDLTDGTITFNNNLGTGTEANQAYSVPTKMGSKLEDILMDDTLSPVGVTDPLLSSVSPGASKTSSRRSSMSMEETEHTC
Active calls of the source: *; . = not tested or not shown. In the library only some 3.5% were active in any assay of this set; here they are far more common.

SMILES | TEAD-YAP inh | GPR151 activ | FBW7 act | MITF inh
O=C(Nc1ccc(O)cc1)c1sc2ccccc2c1Cl | 87.0* | -2.0 | -0.2 | 3.1
COc1ccc(Nc2nc(-c3sc(C)nc3C)cs2)cc1 | 41.6* | -0.8 | 0.1 | 15.3
CC(=O)Oc1ccc(C2Nc3c(C(=O)O)cccc3C3C=CCC32)cc1 (stereo not given) | 10.3 | 0.1 | -1.0 | 66.0*
Fc1ccccc1-c1cnc2ccc(NCc3ccco3)nn12 | 39.4* | 0.5 | 0.2 | 9.9
Cc1ccccc1-n1c(-c2ccc(Cl)cc2Cl)n[nH]c1=S | -2.8 | 0.5 | 1.9* | 16.4
CC(C)c1ncn(-c2ccc(Nc3nccc(-c4cccc(N5CCOCC5)c4)n3)cc2)n1 | -2.3 | 0.2 | 0.1 | 14.2
NC(c1nc2ccc(-c3ccncc3)cc2[nH]1)c1ccc(F)cc1F (stereo not given) | -21.0 | 0.8 | -1.0 | 34.0
COCCN1C(=S)NC2c3cccc(OC)c3OC1(C)C2C(=O)Nc1ccc(Cl)cc1 (stereo not given) | -8.1 | -1.0 | 0.2 | 12.0
COc1ccc(C2=NN(C(=O)CSc3nnc(CNC(=O)c4ccco4)n3-c3cc(C)ccc3C)C(c3ccc(OC)cc3)C2)cc1 (stereo not given) | -5.3 | 1.3 | 3.6* | -0.9
CC(=O)Nc1ccnn1C1CCN(Cc2cnc(-c3ccccc3)s2)CC1 | 67.1* | -4.8 | -0.1 | -1.0
COc1ccc(CNc2cccc(C)n2)cc1 | -44.1 | -1.5 | 0.0 | -0.3
O=C(CSc1nc(-c2ccccc2)ns1)c1ccccc1 | -27.9 | -0.8 | 0.0 | -6.5
CN1CCN(c2ccc([N+](=O)[O-])cc2C(=O)c2ccc(Br)cc2)CC1 | 52.2* | -0.2 | 0.0 | 8.6
N#Cc1cc(-c2ccnc(Nc3ccc(CN4CCCCC4)cc3)n2)cc(N2CCOCC2)c1 | 36.3* | 0.3 | -0.1 | 0.8
Cc1nc(/N=C(\N)Nc2ccccc2)[nH]c(=O)c1C | 7.1 | -0.2 | 2.2* | 12.0
Nc1nc(Nc2ccccc2)nc2c1ncn2[C@@H]1O[C@H](CO)C(O)[C@@H]1O (stereo not given in full) | . | -1.0 | 0.1 | 4.5
CCC(CC)CN1CCOc2ccc(CN3CCN(c4ncccn4)CC3)cc2C1 | -3.9 | 1.4 | -0.2 | -1.8
Cc1cccc(N2CC(O)(c3ccc(F)cc3)[N+]3=C2CCCC3)c1 (stereo not given) | -11.0 | -0.6 | -0.1 | -9.8
Cn1nnnc1Sc1ccc([N+](=O)[O-])cc1C(=O)Nc1ccc(C(F)(F)F)cc1 | 49.6* | 0.9 | -0.1 | -8.6
CC(Oc1ccc2c(c1)OCO2)C(=O)NNC(=O)Nc1cccc(Cl)c1Cl (stereo not given) | 5.2 | -0.4 | 0.0 | -18.0
Cc1nc(C)n(-c2ccc(Nc3cc(-c4nn(-c5ccc(C#N)cc5)cc4-c4ccccc4)ccn3)cc2)n1 | 41.7* | -2.3 | 0.6 | 17.8
O=C1CCCN1CCCNc1nc(N2CCCC2CO)nc2c1ncn2-c1ccccc1 (stereo not given) | 46.5* | -0.4 | 0.1 | 5.3
CCCN1C(=O)c2ccc(C(=O)Nc3ccc(O)cc3)cc2C1=O | 38.4* | -1.1 | -0.1 | 9.6
COc1ccccc1OCC(=O)Nc1ccccc1C(=O)O | -56.8 | -4.2 | -0.1 | -6.6
Fc1ccc(-c2csc3ncnc(NCCc4cccs4)c23)cc1 | 43.2* | 2.4 | 0.1 | 3.8
SMILES | TEAD-YAP inh | GPR151 activ | FBW7 act | MITF inh
Cc1ccc(C(C)C)c(OCC(=O)NNC(=O)CCCCCN2C(=O)c3ccccc3C2=O)c1 | 5.0 | -1.7 | 0.3 | 17.3
Cc1ccc(C(=O)Nc2nnc(SCC(=O)Nc3ccc(F)c([N+](=O)[O-])c3)s2)cc1 | 82.9* | 0.9 | 0.1 | -2.7
O=C(Nc1ccc2c(c1)OCCO2)c1ccc(C(=O)Nc2ccc3c(c2)OCCO3)nc1 | 64.5* | 2.9 | -0.2 | 11.6
Cc1ccccc1N=Cc1sc2ccccc2c1O | 52.7* | -0.8 | -0.3 | -5.0
Oc1ccccc1N=Nc1ccccc1O | 72.7* | 0.0 | -0.4 | 71.6*
CCN1/C(=C/c2cc(C)[n+](CCO)c(C)c2)Sc2ccccc21 | 33.2* | 1.3 | -0.2 | 1.2
Cc1c(Cl)sn(-c2ccc(Cl)cc2)c1=O | 40.3* | 2.2 | -0.1 | -2.0
Cc1cccc(Nc2ncnc3c2cnn3-c2cccc(C)c2)c1 | -27.1 | 0.4 | 0.5 | 9.6
CCOc1cc(C=O)cc(Cl)c1OCc1cccc(C(=O)O)c1 | 3.9 | -0.4 | -0.1 | 7.6
CCN(CC)CCCn1c(-c2ccc(Br)cc2)cn2c3ccccc3nc12 | -3.2 | 1.7 | 2.2* | 19.6
COCCn1c(C)cc(O)c(C(c2cccnc2)N2CCC(C)CC2)c1=O (stereo not given) | -5.1 | -1.0 | 0.0 | 8.2
OC1CCC(Nc2nc(NC3CCN(Cc4ccccc4)CC3)c3ncn(-c4ccsc4)c3n2)CC1 (stereo not given) | 60.0* | 3.6 | -0.1 | -5.2
Cc1cc(N2CCCCC2)nc(NCCNC(=O)/C=C/c2ccccc2)n1 | 38.4* | -1.7 | -0.3 | -1.0
Oc1ccc(-c2nc(-c3ccc(-c4ccccc4)cc3)c(-c3ccc(-c4ccccc4)cc3)[nH]2)cc1 | 9.4 | -0.7 | 0.1 | 10.6
CC1=NN(C(=O)c2ccccc2)C(C)(C)C1 | -4.8 | 0.0 | -0.4 | -5.9
Cc1cc(C)cc(C(=O)Nc2c3c(nn2-c2cccc(Cl)c2)CS(=O)(=O)C3)c1 | -5.3 | 1.5 | -0.2 | -7.0
Cc1cccc(NC(c2cccnc2)c2ccc3ccc(C)nc3c2O)n1 (stereo not given) | 22.2 | 1.5 | -0.2 | 13.8
O=C(c1cccc2ccccc12)N1CCN2C(=O)[C@@H]3CSCN3C(=O)[C@H]2C1 | 3.8 | -0.3 | 0.1 | 18.8
Cc1ccccc1OCc1nc2ccc(-c3cn[nH]c3C)cc2c(=O)[nH]1 | 48.0* | 0.5 | 0.1 | 6.4
Cc1ccc(C(=O)Nc2cccc(OC(=O)c3cc(S(=O)(=O)N4CCOCC4)ccc3Cl)c2)cc1 | 82.7* | -5.7 | -0.1 | 1.3
COc1cc(OC)cc(C(=O)N/N=C\c2ccc(OCC(N)=O)cc2)c1 | 55.7* | 0.3 | 0.1 | 7.6
CCC(C)Oc1ccccc1C1CC(=O)NC2=C1C(=O)CCC2 (stereo not given) | 38.2* | -1.0 | 0.1 | 5.4
COc1ccc(NC(=O)C(C)Oc2ccc3oc(=O)cc(C)c3c2)cc1 (stereo not given) | -1.4 | -1.5 | 0.1 | 21.9
Cc1ccc(-c2nc3cc(NC(=S)NC(=O)c4ccco4)ccc3o2)cc1 | -46.4 | 0.3 | 0.8 | 14.0
COc1ccc2cc3cc(C(=O)NC4CCN(Cc5ccccc5)CC4)oc3nc2c1 | 90.2* | -0.7 | -0.3 | -2.9
O=C(COc1cccc(Cl)c1)Nc1ccccc1[N+](=O)[O-] | 32.2* | 1.6 | 0.0 | -3.7
Fc1ccc2nc(Nc3nc(-c4ccncc4)cs3)sc2c1 | -8.3 | -0.2 | -0.2 | -1.3
